High-throughput results from PubChem BioAssay.
An excerpt weighted towards active compounds, which were near 0.32% of everything screened.
Menin MLL FP TR – qHTS Assay for Inhibitors Targeting the Menin-MLL Interaction in MLL Related Leukemias: Competition With Texas Red Labeled MLL-derived Mutant Peptide; O00255; Menin + Texas Red MLL mutant peptide, fluorescence polarization; Potency, µM (titrated, usually from 61.6 µM), inactives show at the highest dose FP activity change, negative = inhibition, actives largely listed as inhibitors; 270,000 compounds, 0.23% hits; active means well fitted inhibition curve with a large enough effect in the polarisation, with a control signal flat, not every such curve was filed as active; inconclusive means small, poorly fitted or top-dose-only effect, or effect the other way, or a change in a side signal; inactive means no such curve, though single readings can be large or run the other way; the % refers to the polarisation; further: potency means the concentration at half of the fitted maximal effect; % of control where 0% means no effect
TRPV1 PAM – HTS Assay for Compounds that Act as Potentiators of the Vanilloid Receptor 1. TRPV1-expressing cells, Fluo-8 calcium influx, capsaicin EC20 potentiation. potentiation, % at 8.33 µM. 320,000 compounds, 0.02% hits. AID 540277, 2011; in the data active means potentiation above about 80%; inconclusive means between about 30% and that limit; further: 0% is about no effect
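Cells expressing TRPV1 were dye-loaded with Fluo-8 and read kinetically: 10 s baseline, 3 min after compound (agonist portion), then 2 min after EC20 capsaicin (allosteric enhancer portion). Calcium-bound dye fluorescence at 480/520 nm.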
TRPV1 ag – HTS Assay for Compounds that Act as Agonists of the Vanilloid Receptor 1. 320,000 compounds, 0.19% hits. AID 540275, 2011. TRPV1-expressing cells, Fluo-8 calcium influx, agonist mode. activation, % at 8.33 µM; in the data active means activation above about 80%; inconclusive means between about 30% and that limit; further: 0% is about no effect
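Fluo-8 calcium influx in TRPV1-expressing cells, kinetic read (ex 480/em 520 nm). Compound added and read 3 min for agonist activity, followed by capsaicin at EC20 final and 2 min further read for enhancement.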
Menin MLL FP FL – qHTS Assay for Inhibitors Targeting the Menin-MLL Interaction in MLL Related Leukemias: Competition With Fluorescein Labeled MLL-derived Peptide. Fluorescence polarization, fluorescein-MLL peptide displacement from menin. FP activity change, % at 61.4 µM. 290,000 tested, under 10 active; active means well fitted curve in the direction sought with a large enough effect in the polarisation, not every such curve was filed as active; inconclusive means small, poorly fitted or top-dose-only effect, or effect the other way, or a change in a side signal; inactive means no such curve, though single readings can be large or run the other way; the % refers to the polarisation; further: % of control where 0% means no effect
MLL CXXC-DNA inh – qHTS Fluorescence Polarization Assay for Inhibitors of MLL CXXC domain - DNA interaction | Histone-lysine N-methyltransferase 2A (Homo sapiens), Q03164 | MLL-CXXC / FITC-HOXA9 DNA fluorescence polarization | Potency, µM (doses to about 115 µM), without a hit: top-dose activity change, negative = inhibition, hits mostly inhibitors | 290,000 compounds, 0.037% hits | AID 2662, 2010; active means well fitted inhibition curve with a large enough effect in the polarisation, with a control signal flat, not every such curve was filed as active; inconclusive means small, poorly fitted or top-dose-only effect, or effect the other way, or a change in a side signal; inactive means no such curve, though single readings can be large or run the other way; the % refers to the polarisation; further: potency means the concentration at half of the fitted maximal effect
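Fluorescence polarization: 7 uM MLL-CXXC (stock) preincubated 5 min with compounds, then 50 nM fluorescein-HOX-A9 DNA (stock) added; 30 min ambient. Buffer 50 mM Tris-HCl pH 7.5, 50 mM NaCl, 1 mM DTT, 0.05% BSA.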
MLL CXXC FP-Fl – qHTS Fluorescence Polarization (FP) Assay for Inhibitors of MLL CXXC domain - DNA interaction: Fluorescein FP; shares compounds with MLL CXXC-DNA inh; MLL CXXC-DNA binding, fluorescein FP; Potency, µM (doses to about 345 µM), for the others: at the highest dose activity change, negative = inhibition, usual class: inhibitors; 200 compounds, 70% hits; AID 624160, 2012; further: potency means the concentration at half of the fitted maximal effect; nearly all actives have a fitted effect of over 80% in size
MLL CXXC TxRed – qHTS Fluorescence Polarization (FP) Assay for Inhibitors of MLL CXXC domain - DNA interaction: Texas Red FP; 200 compounds, 40% hits; Potency, µM (series often up to 345 µM), for inactives: at the top dose activity change, negative = inhibition, hits mostly inhibitors; MLL CXXC-DNA binding, Texas Red fluorescence polarization; shares compounds with MLL CXXC-DNA inh; AID 624161, 2012; further: potency means the concentration at half of the fitted maximal effect; on the % scale 0 is the no-effect control and ±100 the full control effect; nearly all actives have a fitted effect of over 75% in size
MLL CXXC TRF – qHTS Fluorescence Polarization (FP) Assay for Inhibitors of MLL CXXC domain - DNA interaction: HTRF Assay; shares compounds with MLL CXXC-DNA inh; MLL CXXC-DNA binding, HTRF, biochemical; Potency, µM (doses to about 172 µM), for inactives: top-dose activity change, negative = inhibition, actives largely listed as inhibitors; 210 compounds, 30% hits; AID 624162, 2012; further: on the % scale 0 is the no-effect control and ±100 the full control effect; nearly all actives have a fitted effect of over 80% in size
* marks the source's active call; other numbers are inactive results; [ ] = another dose, or the depositor's remark. Unless noted, the call rests on the fitted dose curve; in most records, active means well fitted inhibition curve with a large enough effect; inconclusive means small, poorly fitted or top-dose-only effect; inactive means no such curve, though single readings can be large or run the other way.

`COc1ccccc1NC(=S)NC(C)=O` gave Menin MLL FP TR -1.3%, TRPV1 PAM 0.1, TRPV1 ag 0.6, Menin MLL FP FL -3.8, MLL CXXC-DNA inh inconclusive and MLL CXXC TRF 35.9%.
O=c1ccc2[n+]([O-])c3ccc(O)cc3oc-2c1 was read as TRPV1 PAM -4.6, TRPV1 ag 2.4, Menin MLL FP FL inconclusive, MLL CXXC-DNA inh 35.5µM*, MLL CXXC FP-Fl inconclusive, MLL CXXC TxRed 2.25µM* and MLL CXXC TRF inconclusive.
`COC(=O)c1ccc2c(c1)SC1=C(CCCC1=O)N2` gave Menin MLL FP TR inconclusive, Menin MLL FP FL inconclusive, MLL CXXC-DNA inh 28.2µM*, MLL CXXC FP-Fl 100µM*, MLL CXXC TxRed 142µM* and MLL CXXC TRF 171.0%.
For CC(=O)N/N=C/c1cc(C(C)(C)C)cc(/C=N/NC(C)=O)c1O the results were Menin MLL FP TR 0.1%, TRPV1 PAM 0.8, TRPV1 ag 4.3, Menin MLL FP FL inconclusive, MLL CXXC-DNA inh inconclusive, MLL CXXC FP-Fl 51.7%, MLL CXXC TxRed -10.4% and MLL CXXC TRF 45.3%.
`CC(=O)C1(O)Cc2c(O)c3c(c(O)c2C(OC2CC(N)C(O)C(C)O2)C1)C(=O)c1c(O)cccc1C3=O` (configuration not stated) gave Menin MLL FP TR inconclusive, Menin MLL FP FL inconclusive, MLL CXXC-DNA inh inconclusive, MLL CXXC FP-Fl 4.48µM*, MLL CXXC TxRed 20µM* and MLL CXXC TRF 270.4%.
C#CCOCCOCCOCCNc1nc(N2CCN(C(=O)[C@H](CCCCN)n3cc([C@@H](N)C(C)CC)nn3)CC2)nc(N2CCN(C(=O)[C@H](CCCCN)n3cc([C@@H](N)CO)nn3)CC2)n1 (some centres not stated) was read as Menin MLL FP TR -4.4%, TRPV1 PAM 28.0, TRPV1 ag -3.2, Menin MLL FP FL -6.2, MLL CXXC-DNA inh 79.4µM*, MLL CXXC FP-Fl 5.65µM*, MLL CXXC TxRed 4.3% and MLL CXXC TRF -1.5%.
Screening CC(C)C[C@H](NC(=O)[C@H](CO)NC(=O)[C@@H]1CCCN1C(=O)[C@H](Cc1ccc(O)cc1)NC(=O)[C@H](CC(C)C)NC(=O)[C@H](CC(C)C)NC(=O)[C@@H]1CCCN1C(=O)[C@@H](NC(=O)[C@H](CO)NC(=O)[C@H](CO)NC(=O)[C@H](CO)NC(=O)[C@H](CO)NC(=O)[C@@H]1CCCN1C(=O)[C@@H](NC(=O)[C@@H](N)CO)C(C)C)[C@@H](C)O)C(=O)N[C@@H](C)C(=O)N[C@@H](CC(C)C)C(=O)N1CCC[C@H]1C(=O)N[C@@H](C)C(=O)N1CCC[C@H]1C(=O)O returned Menin MLL FP TR -0.9% and Menin MLL FP FL -2.7.
`COc1cc(/C=C2/C(=O)NN(c3ccc(Cl)cc3)C2=O)cc(Br)c1O` gave Menin MLL FP TR inconclusive, TRPV1 PAM -0.5, TRPV1 ag -0.7, Menin MLL FP FL inconclusive and MLL CXXC-DNA inh inconclusive.
For CN1CCCc2cc3c(C(F)(F)F)cc(=O)oc3nc21 the results were Menin MLL FP TR -2.1%, TRPV1 PAM -17.5, TRPV1 ag 17.7, Menin MLL FP FL inconclusive, MLL CXXC-DNA inh 28.2µM*, MLL CXXC FP-Fl 44.8µM*, MLL CXXC TxRed -15.7% and MLL CXXC TRF 21.8%.
For C[C@H]1Cc2c(COc3ccccc3)nc3c(c2CO1)CN(C(=O)C1CCCCC1)CC3 the results were Menin MLL FP TR -16.5%[11.7 µM] and Menin MLL FP FL 0.9[11.7 µM].
For O=C1C=C(O)c2cccc3cccc1c23 the results were Menin MLL FP TR inconclusive, TRPV1 PAM 28.4, TRPV1 ag -0.6, Menin MLL FP FL inconclusive, MLL CXXC-DNA inh inconclusive, MLL CXXC FP-Fl 113µM*, MLL CXXC TxRed 5.3% and MLL CXXC TRF 32.5%.
Screening CN(C)c1ccc(C(=O)/C=C/c2ccc(Br)cc2)cc1 returned Menin MLL FP TR -7.0%, TRPV1 PAM 16.0, TRPV1 ag 17.5, Menin MLL FP FL 9.6 and MLL CXXC-DNA inh 5.2%.
Screening CCc1cc2c(=O)c(-c3nc4ccccc4[nH]3)coc2c(CN2CCCCC2)c1O returned TRPV1 PAM -23.0, TRPV1 ag inconclusive, Menin MLL FP FL -0.5 and MLL CXXC-DNA inh -21.5%.
Screening Nc1c(S(=O)(=O)O)cc(Nc2ccc(Nc3nc(Cl)nc(Nc4ccc(S(=O)(=O)O)cc4)n3)c(S(=O)(=O)O)c2)c2c1C(=O)c1ccccc1C2=O returned Menin MLL FP TR inconclusive, Menin MLL FP FL 2.7, MLL CXXC-DNA inh 10µM*, MLL CXXC FP-Fl 17.9µM*, MLL CXXC TxRed 17.9µM* and MLL CXXC TRF 6.11µM*.
For [O-][n+]1ccccc1SSc1cccc[n+]1[O-] the results were Menin MLL FP TR 10.9%, Menin MLL FP FL 1.1 and MLL CXXC-DNA inh -26.6%.
`C=CCOC(=O)C(=O)/C=C/c1csc2ccccc12` gave Menin MLL FP TR inconclusive, TRPV1 PAM -4.3, TRPV1 ag 27.1, Menin MLL FP FL inconclusive, MLL CXXC-DNA inh inconclusive, MLL CXXC FP-Fl 5.6%, MLL CXXC TxRed inconclusive and MLL CXXC TRF -12.5%.
`C=C(C(C)=O)C(O)c1cccc(Br)c1` (configuration not stated) gave Menin MLL FP TR 15.1% and Menin MLL FP FL -1.3.
Screening Nc1c(S(=O)(=O)O)cc(Nc2ccc(Cl)cc2)c2c1C(=O)c1ccccc1C2=O returned Menin MLL FP TR inconclusive and Menin MLL FP FL -0.3.
Cc1noc(C)c1-c1ccc2ncnc(NCc3ccco3)c2c1 was read as Menin MLL FP TR -9.2% and Menin MLL FP FL 3.2.
`O=C(N1CCOCC1)N1CCN(c2ccccc2)CC1` gave Menin MLL FP TR 0.2%, TRPV1 PAM -15.9, TRPV1 ag inconclusive, Menin MLL FP FL 1.0 and MLL CXXC-DNA inh 4.1%.
Screening O=C(O)CCN1C(=O)/C(=C\c2ccncc2)SC1=S returned Menin MLL FP TR 28.1%, TRPV1 PAM 0.1, TRPV1 ag -1.2, Menin MLL FP FL 2.2, MLL CXXC-DNA inh 35.5µM* and MLL CXXC TRF 12.4%.
